# Data from PMC4336329 (PLoS ONE, 2015).
# Screen size: about 310,000 compounds; about 14,000 (4.5%) showed an effect of 50% or more. Effects have a minus sign here. What follows is part of a selection rich in strong results, with near analogues and random picks from the rest.
# Biological target: human ether-à-go-go-related gene (hERG) potassium channel (human, UniProt Q12809)
# Assay: primary screen, population patch clamp on CHO cells stably expressing hERG; higher = less effect of the substance
# 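Further: peak tail current of the secondary pulse compared with the same well before compound.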
# human ether-à-go-go-related gene (hERG) potassium channel, sequence (Q12809 whole entry, looked up): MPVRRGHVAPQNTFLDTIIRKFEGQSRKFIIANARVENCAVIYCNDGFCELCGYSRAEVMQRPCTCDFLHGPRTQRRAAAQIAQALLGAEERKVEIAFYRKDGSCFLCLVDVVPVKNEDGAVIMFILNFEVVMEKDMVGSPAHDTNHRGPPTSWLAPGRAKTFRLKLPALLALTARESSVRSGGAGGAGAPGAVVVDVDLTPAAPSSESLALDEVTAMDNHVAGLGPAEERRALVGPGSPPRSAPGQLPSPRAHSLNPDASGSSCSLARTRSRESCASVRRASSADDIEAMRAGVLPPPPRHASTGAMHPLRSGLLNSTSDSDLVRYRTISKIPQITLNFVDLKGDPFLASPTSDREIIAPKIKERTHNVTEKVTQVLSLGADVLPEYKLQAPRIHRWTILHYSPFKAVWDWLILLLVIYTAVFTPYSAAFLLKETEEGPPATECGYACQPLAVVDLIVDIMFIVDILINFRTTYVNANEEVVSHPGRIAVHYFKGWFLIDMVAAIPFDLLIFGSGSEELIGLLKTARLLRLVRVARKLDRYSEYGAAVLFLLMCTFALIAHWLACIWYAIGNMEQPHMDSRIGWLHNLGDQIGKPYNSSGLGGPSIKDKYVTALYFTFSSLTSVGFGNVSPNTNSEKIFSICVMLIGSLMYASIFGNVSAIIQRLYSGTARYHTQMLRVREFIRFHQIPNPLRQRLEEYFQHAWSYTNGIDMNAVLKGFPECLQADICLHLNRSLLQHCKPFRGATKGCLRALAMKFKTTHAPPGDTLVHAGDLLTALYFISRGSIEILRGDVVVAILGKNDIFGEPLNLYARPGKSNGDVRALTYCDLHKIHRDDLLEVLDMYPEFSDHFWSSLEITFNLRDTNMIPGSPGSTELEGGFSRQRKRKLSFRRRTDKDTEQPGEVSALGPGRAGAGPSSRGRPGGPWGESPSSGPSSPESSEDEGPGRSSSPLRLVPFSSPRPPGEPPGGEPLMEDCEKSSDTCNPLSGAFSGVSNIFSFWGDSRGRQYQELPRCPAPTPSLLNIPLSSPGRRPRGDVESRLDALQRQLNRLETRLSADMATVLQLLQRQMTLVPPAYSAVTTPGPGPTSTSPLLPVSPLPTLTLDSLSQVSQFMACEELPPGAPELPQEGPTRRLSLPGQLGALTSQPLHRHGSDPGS
row,SMILES,"hERG current change (%, negative = inhibition) at 10uM [%]"
1,COc1ccccc1N1CCN(C(=O)CCc2nnc3ccc(N4CCC(C)CC4)nn23)CC1,-33.5
2,CC(C)Oc1ccc(Br)cc1C(=O)N/N=C/c1c[nH]c2ccccc12,16.2
3,Cc1ccc2c(c1)N(C(C)C(=O)NCCc1ccccc1)C(=O)CO2 (stereo not drawn),7.21
4,O=C(/C=C/c1ccccc1)N/C(=C/c1ccccc1)C(=O)NCCCO,-7.96
5,CCc1ccc(C2CC(c3ccc(Cl)cc3)n3nc(N)nc3N2)cc1 (stereo not drawn),-10.3
6,CN1CCN(CCCNC(=O)c2cc3c(-c4ccc(Cl)cc4)nn(C)c3s2)CC1,-40.1
7,CC(NC(=O)C1CCN(S(=O)(=O)N2CCC3(CC2)OCCO3)CC1)c1ccccc1 (stereo not drawn),20.9
8,O=C(O)C(=O)O.Oc1ccccc1NCC(O)Cn1ccc2ccccc21 (stereo not drawn),13.4
9,O=C(Nc1ncc(Cc2cccc(Cl)c2)s1)c1ccc([N+](=O)[O-])cc1,10.6
10,COc1ccc(CSc2nncn2N)cc1Br,4.98
11,COc1ccccc1N=Nc1c(C)noc1C,10.6
12,CS(=O)(=O)c1ccc(-n2c(=O)n(Cc3ccccc3)c(=O)c3[nH]cnc32)cc1,-45.7
13,COc1ccc(S(=O)(=O)N2CCN(Cc3cc(=O)n4ccccc4n3)CC2)cc1,-31.4
14,Cc1ccc(OCCNC(=O)CCC(=O)N2CCOCC2)cc1,15.9
15,Cc1ccc(C2=NS(=O)(=O)N(C)C(C(=O)NCc3cccs3)=C2)cc1,-8.57
16,CCSc1nc(O)cc(=O)n1-c1ccc(OC)cc1,3.73
17,COc1cc(Cl)c([C@@H]2C[C@H]3CN(c4ccccc4)C(=O)[C@]34CCCN24)cc1OC,-70.9
18,O=C(c1ccco1)N1N=C(c2ccc(Cl)cc2)CC1c1ccco1 (stereo not drawn),15
19,Cc1cc(C)nc(/N=C(\N)Nc2ccc(-c3ccccc3)cc2)n1,-81.6
20,O=C(O)C(=O)O.c1ccc2c(OCCCCN3CCOCC3)cccc2c1,10.7
21,CCOc1cc(/C=N\Nc2ncc(F)c(N3CCOCC3)n2)ccc1Oc1nc(Cl)ncc1F,-51.8
22,COc1ccccc1NS(=O)(=O)c1ccc(Cl)c(NC(=O)c2sc3cc(Cl)ccc3c2Cl)c1,22.1
23,CCN1C(=NCCc2cccs2)N[C@@H](c2cccs2)C(C(=O)OC)=C1C,-64.2
24,CC1CCC(C(C)C)C(OC(=O)C[n+]2cccc(C(N)=O)c2)C1.[Cl-] (stereo not drawn),7.66
